Inconclusive results are not listed. Where a call stands in place of a potency, no number is given. Unmarked numbers belong to inactive results. Calls of active or inactive are those of the source. Calls follow the shape of the dose curve; as a rule, active = well fitted curve in the direction sought with a large enough effect; inconclusive = small, poorly fitted or top-dose-only effect, or another doubt; inactive = no such curve, though single readings can be large; an effect the other way counts as inactive or inconclusive.
Columns and labels:
[1] = target: Rap guanine nucleotide exchange factor 3 (Homo sapiens) (UniProt O95398); experiment: Confirmatory qHTS for antagonist of cAMP-regulated guanine nucleotide exchange factor 3 (EPAC1) (AID 1645880); conditions: EPAC1 Rap1B-BODIPY-GDP exchange, fluorescence; activity, negative = inhibition: at 115 µM (top of the series); also: nearly all actives have a fitted effect of over 55% in size
Sequence of Rap guanine nucleotide exchange factor 3 (Homo sapiens) (O95398 whole entry, looked up): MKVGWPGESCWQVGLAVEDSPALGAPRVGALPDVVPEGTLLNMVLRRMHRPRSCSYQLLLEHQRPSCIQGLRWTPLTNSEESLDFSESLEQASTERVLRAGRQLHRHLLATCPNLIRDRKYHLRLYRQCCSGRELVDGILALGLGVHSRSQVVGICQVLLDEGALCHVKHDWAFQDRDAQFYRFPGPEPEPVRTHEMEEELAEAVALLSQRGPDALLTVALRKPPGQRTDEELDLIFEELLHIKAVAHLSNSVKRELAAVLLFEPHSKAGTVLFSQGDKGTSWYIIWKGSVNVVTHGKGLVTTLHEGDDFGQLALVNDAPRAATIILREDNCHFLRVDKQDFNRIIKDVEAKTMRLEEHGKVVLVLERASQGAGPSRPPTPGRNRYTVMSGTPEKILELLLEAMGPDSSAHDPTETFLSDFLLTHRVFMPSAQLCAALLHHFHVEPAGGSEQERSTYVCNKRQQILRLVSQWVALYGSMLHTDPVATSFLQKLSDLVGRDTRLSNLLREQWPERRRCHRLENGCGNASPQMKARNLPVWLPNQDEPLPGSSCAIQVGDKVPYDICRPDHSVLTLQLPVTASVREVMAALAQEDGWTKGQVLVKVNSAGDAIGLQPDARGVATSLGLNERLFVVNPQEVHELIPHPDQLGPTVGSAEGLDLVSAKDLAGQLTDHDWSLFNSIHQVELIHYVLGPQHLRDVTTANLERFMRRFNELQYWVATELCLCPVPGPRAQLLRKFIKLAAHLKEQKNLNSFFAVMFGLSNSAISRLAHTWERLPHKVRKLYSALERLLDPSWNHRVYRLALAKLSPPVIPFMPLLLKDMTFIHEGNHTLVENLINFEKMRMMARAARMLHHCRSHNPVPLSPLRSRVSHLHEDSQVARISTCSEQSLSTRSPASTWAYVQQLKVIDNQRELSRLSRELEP
In short: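 Nucleotide exchange uses 100 nM EPAC1, 250 nM RAP1B-BODIPY-GDP and 50 uM GDP, with compounds in a concentration-titration series. After 5 min at room temperature, fluorescence (480 nm ex/540 nm em) is read every 5 min for 30 min. Data are normalized to control ATA and DMSO.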

[2] = target: Rap guanine nucleotide exchange factor 3 (Homo sapiens) (UniProt O95398); experiment: Confirmatory qHTS for agonist of cAMP-regulated guanine nucleotide exchange factor 3 (EPAC1) (AID 1645881); also: nearly all actives have a fitted effect of over 75% in size; also: potency is read from the fitted curve at half-maximal effect;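 as to activation: EPAC1 catalysed release of BODIPY-GDP from Rap1B seen as fluorescence loss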
[3] = target: Rap guanine nucleotide exchange factor 3 (Homo sapiens) (UniProt O95398); experiment: Counterscreen qHTS for antagonist of cAMP-regulated guanine nucleotide exchange factor 3 (EPAC1) (AID 1645888);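 also: fluorescence loss as bound BODIPY-GDP is released from Rap1B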
In short: (§1)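 Rap1B-BODIPY-GDP 250 nM + GDP 50 uM; cpds 7-pt, final 9.74 nM–152 uM (activator mode) or from 7.32 nM upwards (inhibitor mode); RT; FI 480/540 nm at 5 and 30 min, then ± cAMP, reread.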

[4] = target: Rap guanine nucleotide exchange factor 3 (Homo sapiens) (UniProt O95398); experiment: Counterscreen qHTS for agonist of cAMP-regulated guanine nucleotide exchange factor 3 (EPAC1) (AID 1645889); also: nearly all actives have a fitted effect of over 40% in size; also: potency is read from the fitted curve at half-maximal effect
In short: as §1

SMILES | Potency [1] | Potency [2] | Potency [3] | Potency [4] | activity change, negative = inhibition [3] | activation [4]
CC(OC(=O)c1ccccc1Oc1ccccc1)C(=O)NC1CC1 (centres undefined) | inactive | inactive | inactive | inactive | – | –
CC1(C(=O)Nc2ccc3c(c2)OCO3)CCN1Cc1cccc2c1OCO2 (centres undefined) | inactive | inactive | – | – | -9.44% [at 30.8 µM] | 19.3% [at 30.8 µM]
CCCCC1=C(C(=O)OCC)C(C(=O)OCC)Oc2ccccc21 (centres undefined) | inactive | inactive | inactive | inactive | – | –
Cc1ccc(O)c(C(=O)c2cc(C#N)c(=O)n(-c3nccs3)c2)c1 | inactive | 100 µM (active) | inactive | 35.5 µM (active) | – | –
CC(C)CN(C(=O)c1ccco1)c1nc2ccccc2s1 | inactive | inactive | inactive | inactive | – | –
CCOC(=O)C1Oc2ccccc2C(c2ccc(F)cc2)=C1C(=O)OC (centres undefined) | inactive | inactive | – | – | -24.6% [at 30.8 µM] | 13.2% [at 30.8 µM]
